Most compounds without a hit are left out; they make up all but 5.9% or so of the library.
Rtt109 HAT inh: blocks Candida albicans Rtt109/Vps75 acetyltransferase activity; Q5AAJ8; purified Rtt109/Vps75, ThioGlo CoA-SH fluorescence, 4 h; inhibition, % at 34.9 µM; 0.16% of 330,000 active;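 active means inhibition of at least 50% in every replicate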
ALR inh: blocks human ALR sulfhydryl oxidase activity. purified ALR, DTT oxidation, H2O2 HRP-luminol luminescence. 3.8% of 290,000 active. inhibition, % (test concentration not listed). P55789;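 active means mean replicate inhibition above about 79%, with every replicate also reaching it, limit read from the data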
Target sequence (P55789 whole entry, looked up): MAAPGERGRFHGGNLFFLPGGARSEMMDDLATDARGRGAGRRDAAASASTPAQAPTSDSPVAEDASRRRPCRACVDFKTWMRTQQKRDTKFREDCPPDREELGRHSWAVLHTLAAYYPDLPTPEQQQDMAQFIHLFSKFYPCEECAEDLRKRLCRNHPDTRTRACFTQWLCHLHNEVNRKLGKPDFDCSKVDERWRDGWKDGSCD
LANA-H2B inh: blocks KSHV LANA binding to histone H2A/H2B; Q9QR71; cell-free LANA-H2A/H2B peptide, fluorescence polarization; inhibition, % (test concentration not listed); 0.6% of 320,000 active; in the data active means inhibition mostly above about 10%, no sharp cut-off; inactive means mostly below about 6.7%
PRMT1 FP inh: PRMT1 (human) inhibition, primary screen; 1.3% of 370,000 active; recombinant PRMT1, activity-based probe fluorescence polarization; Q99873; inhibition, % at 2.79 µM;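 active means inhibition above about 21% made by adding two undisclosed values, limit read from the data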
Target sequence (Q99873 whole entry, looked up): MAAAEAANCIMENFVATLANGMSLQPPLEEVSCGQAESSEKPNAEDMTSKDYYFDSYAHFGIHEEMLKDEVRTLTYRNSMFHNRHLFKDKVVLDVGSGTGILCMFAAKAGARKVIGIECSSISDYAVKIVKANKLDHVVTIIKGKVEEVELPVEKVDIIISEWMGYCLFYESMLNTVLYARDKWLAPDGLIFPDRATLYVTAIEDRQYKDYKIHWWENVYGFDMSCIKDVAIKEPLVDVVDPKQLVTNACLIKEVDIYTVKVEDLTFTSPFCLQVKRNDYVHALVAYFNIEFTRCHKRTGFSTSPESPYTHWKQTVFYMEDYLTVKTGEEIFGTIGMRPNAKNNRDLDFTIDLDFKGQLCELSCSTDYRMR
rCAG binder: molecules binding r(CAG) RNA repeats. 1.3% of 370,000 active. inhibition, % at 3 µM. r(CAG) RNA repeat, TO-PRO-1 dye displacement fluorescence;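 active means inhibition above the plate cutoff, the mean of all test compounds on that plate plus 3 SD, cut at about 35% in these data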;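 further: higher means more dye released from RNA so lower well fluorescence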
ABHD5 PLIN5 PPI: ABHD5-PLIN5 protein interaction inhibition | Q00G26+Q8WTS1 | Split G. princeps luciferase complementation, luminescence, 4 h | inhibition, % at 4 µM | 0.78% of 360,000 active | AID 602281;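 active means inhibition above the mean inhibition across every tested compound plus 3 SD, cut at about 22% in these data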
Hits are given with their value; - = inactive; ? = inconclusive; . = no result given; + = active, no number.

SMILES	Rtt109 HAT inh	ALR inh	LANA-H2B inh	PRMT1 FP inh	rCAG binder	ABHD5 PLIN5 PPI
CCOc1ccccc1CNc1ccc(N2CCOCC2)c(C(=O)O)c1	-	-	-	.	.	-
CC(=O)c1sc2nc(-c3ccco3)ccc2c1N	.	-	-	52	-	-
c1ccn(-c2ccc(-c3noc(CCc4ccncc4)n3)cc2)c1	.	.	.	-	-	.
O=C(OCc1cn(Cc2ccc(Cl)cc2)nn1)N1CCCC1	.	.	.	-	-	.
O=C(CC1C(=O)NCCN1Cc1ccccc1C(F)(F)F)NC1CCC1 (stereo not given)	-	-	181	-	-	-
Clc1cccc(C2Nc3cccc4cccc(c34)N2)c1	-	-	-	-	-	-
Oc1ccc(Br)cc1-c1nc2cnccn2c1NC1CCCCC1	-	92.1	-	-	-	-
COc1ccc(Cn2ccc3ccc(-c4ccc5ccn(C(=O)C6CCCCC6)c5c4)cc32)cc1	.	.	.	-	-	.
CC1(C)OC(=O)N(c2ccccc2)C12C=Cc1cc(Br)ccc1O2 (stereo not given)	53	-	-	-	-	-
COc1cc(NC2c3ccccc3C(=O)N2c2ccc(C)cn2)cc(OC)c1OC (stereo not given)	-	-	-	-	-	-
Cc1cccnc1C(NC(=O)C1CCN(CCCc2ccccc2)CC1)c1ccc(Cl)cc1 (stereo not given)	.	.	.	-	-	-
CCOC(=O)c1c(NC(=O)CSc2nc3ccccc3s2)sc(C)c1C	-	98.0	-	-	-	-
Cc1c(Cc2ccccc2)c(=O)oc2cc(OC(=O)c3ccccc3)ccc12	-	.	-	-	-	-
COc1cc(/C=N/NC(=O)c2nc(-c3ccccc3)n(-c3ccccc3)n2)ccc1O	-	85	-	-	-	-
COc1ccc(Cc2c(O)nc(SCC(=O)NC(C)(C)C)[nH]c2=O)cc1	-	84.4	-	-	-	-
O=C1NC(Cc2ccccc2)C(=O)Nc2ccc(Br)cc21 (stereo not given)	-	-	-	-	-	-
O=C1N(CCCO)CCC12CCC(c1ccccc1)CC2 (stereo not given)	.	.	.	-	-	.
C/C(=N/Nc1ccc([N+](=O)[O-])cc1)c1ccc(C)cc1C	-	98	-	-	-	-
COC(=O)[C@]12CCCCC=C1N(Cc1ccc(OC)cc1)C(=O)[C@@H]2CC(=O)N1CCSCC1	.	.	.	-	-	.
O=C(CSc1nnc(-c2ccc3c(c2)OCCO3)o1)N1CCCC1	-	99	-	-	-	-
CCNC(=S)N1CCN(Cc2ccccc2)CC1	.	-	-	-	-	-
CCc1ccc(CNc2ccc(O)cc2)cc1	-	84	-	.	.	-
O=C(Nc1nc(OCCN2CCCC2=O)cnc1/C=C\c1ccccc1)c1cc2ccccc2s1	.	.	.	-	-	-
O=C1CC(c2ccc(O)c(O)c2)Oc2cc(O)cc(O)c21 (stereo not given)	-	98.8	-	-	-	-
COc1ccc(CC(=O)N2CCN(C(=O)Cc3ccc(OC)cc3)CC2)cc1	-	-	-	-	-	-
SMILES	Rtt109 HAT inh	ALR inh	LANA-H2B inh	PRMT1 FP inh	rCAG binder	ABHD5 PLIN5 PPI
Cc1ccc(-c2cc(C(=O)N3CCCc4ccccc43)c3ccccc3n2)cc1	-	-	-	-	-	-
S=c1[nH]ncn1/N=C/c1ccc(N2CCOCC2)cc1	-	99	-	-	-	-
CC(OC(=O)/C=C/c1cccs1)C(=O)Nc1ccc(S(N)(=O)=O)cc1 (stereo not given)	-	-	-	-	-	-
CCn1nc(C)cc1C(=O)Sc1ccc(C)cc1	-	98.3	-	-	-	-
CSc1nc(/C=C2\C=Nc3ccccc32)c(O)n1C	-	85	-	-	-	-
Cc1ccc(NC(=O)CSc2nccc(=O)[nH]2)c(S(=O)(=O)N2CCOCC2)c1	-	98	-	-	-	-
S=c1[nH]nc(Cc2ccc(Br)cc2)n1/N=C/c1ccc(Cl)cc1	-	-	-	22.1	-	-
CC(C)CCN1C(=O)c2cccc3c(N)ccc(c23)C1=O	-	-	14	158	-	-
CCOC(=O)COc1ccccc1/C=C\[N+](=O)[O-]	-	-	-	.	.	62
COc1ccccc1NC(=O)C1CCCN(S(=O)(=O)c2cnc[nH]2)C1 (stereo not given)	-	-	-	-	-	-
c1ccc2c(C3OCC4(CCCCC4)CO3)cccc2c1	.	.	.	-	-	-
CCCN(CCC)CCNC(=O)c1cc2c(-c3ccccc3F)nn(C)c2s1	-	-	-	-	-	-
Cc1ccc(S(=O)(=O)c2nc(-c3ccco3)oc2SCC(N)=O)cc1	-	-	-	21.4	-	-
O=C(CCC(=O)OCC(=O)c1ccc([N+](=O)[O-])cc1)Nc1ccccc1Cl	75	-	-	.	.	-
CCCCCCCCN1CCS(=O)(=O)N(Cc2ccc(Cl)cc2)C(C(=O)OC)C1 (stereo not given)	.	.	.	-	-	.
COC(=O)[C@]12C[C@H](CC(=O)NCc3cccc(C(F)(F)F)c3)C(=O)N(Cc3ccco3)C1=C[C@H](C(C)C)O[C@@H]2C1CC1	.	.	.	-	-	.
Cc1cc2c(cc1C)-n1nnnc1C(N1CCN(c3ccccc3F)CC1)C(=O)N2 (stereo not given)	.	.	.	-	-	-
Cc1ccc(-c2nnc(SCC(=O)N3CCCC3)o2)cc1C	-	99	-	-	-	-
COc1ccc(-c2cc(C(F)(F)F)nc(N)n2)cc1	-	-	-	-	-	-
O=C1Cc2ccccc2Sc2cc(OCCCN3CCCCC3)ccc21	-	-	-	-	-	-
Nc1ccccc1NC1=CC(=O)CC(c2ccccc2)C1 (stereo not given)	.	-	-	.	.	.
COc1ccc(-c2noc(CN(C)S(=O)(=O)c3ccccc3)n2)cc1OC	-	97	-	-	-	-
CN(C)c1ccc(NC(=O)C2CCCN(S(=O)(=O)c3ccccc3)C2)cc1 (stereo not given)	-	100	-	-	-	-
CCOC(=O)NC(=O)/C(C#N)=N\Nc1ccc(Cl)cc1	-	.	-	-	-	-
COc1cc(OC)c(OC)cc1/C=C/C(=O)OCC(=O)Nc1c(C)n(C)n(-c2ccccc2)c1=O	-	.	.	-	-	-
CN(C)c1nc(N(C)C)nc(N(C#N)CN2C(=O)c3ccccc3S2(=O)=O)n1	-	-	-	-	-	-
CCN(CC)CCn1c(SCC(=O)Nc2ccc3c(c2)CCC3)nc2ccccc2c1=O	?	.	.	21	-	-
CC(Sc1ccccc1)C(=O)NNC(=O)c1ccncc1 (stereo not given)	-	.	-	21	-	-
Cc1cc(C)c(S(N)(=O)=O)c(C)c1N(C)S(=O)(=O)c1ccccc1	-	-	-	-	-	-
Nc1cc(=O)[nH]c(SCC(=O)Nc2cc(S(=O)(=O)N3CCCCCC3)ccc2Cl)n1	-	-	-	23	-	-

Screening data: PubChem, several laboratories
